High-throughput results as filed in PubChem BioAssay.
Sampled rows, rich in hits. Any-hit rate of the full collection: about 1.2%.
RGS7-Gao = modulates binding of RGS7 to human Galphao. P09471. Multiplexed bead flow cytometry; actives lie on both sides. binding response (% of control), % at 10 µM. hit rate 0.35% among 220,000; in the data active means binding response below about 49% or above about 150%; inconclusive means no clear call, values can overlap the other calls; inactive means in between;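 further: fluorescent Galphao held in activated GDP-AlF4 state binding bead-coupled RGS7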
Target sequence (P09471 whole entry, looked up): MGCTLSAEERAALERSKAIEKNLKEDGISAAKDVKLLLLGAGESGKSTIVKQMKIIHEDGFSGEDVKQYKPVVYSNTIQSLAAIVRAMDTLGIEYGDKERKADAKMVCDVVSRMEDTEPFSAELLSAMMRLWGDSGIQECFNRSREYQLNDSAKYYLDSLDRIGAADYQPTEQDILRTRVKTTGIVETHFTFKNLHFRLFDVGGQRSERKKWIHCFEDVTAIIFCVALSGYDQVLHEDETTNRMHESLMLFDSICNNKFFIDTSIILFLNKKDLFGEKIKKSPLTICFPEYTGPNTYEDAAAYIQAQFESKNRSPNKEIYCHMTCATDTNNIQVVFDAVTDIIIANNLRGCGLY
RGS8-Gao = human RGS8-Galphao interaction regulation. P09471. multiplexed bead flow cytometry, RGS8-Galphao binding; actives lie on both sides. response (percent of control binding), % at 10 µM. hit rate 0.34% among 220,000; in the data active means response below about 60% or above about 140%; inactive means in between;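 further: Galphao activated as the GDP aluminium fluoride complex binding bead-coupled RGS8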
GSH bead fluor = GSH bead compound fluorescence profile; GSH beads flow cytometry, compound fluorescence 488/530 nm; active compounds read high; fluorescence (KMESF) at 10 µM; hit rate 0.25% among 190,000; in the data active means fluorescence above about 89;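 further: glutathione beads carrying GST-tagged Bcl family fusion proteins plus one bare bead set; values are compound well signal with DMSO vehicle wells as background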
Avidin fluor = avidin bead compound fluorescence profile | fluorescence (KMESF) at 10 µM | Avidin beads, compound fluorescence 488/530 nm, flow cytometry; active compounds read high | AID 1775 | hit rate 0.38% among 220,000; in the data active means fluorescence above about 47
RGS4-Gao reg = human RGS4-Galphao interaction regulation | binding response (% of control), % at 10 µM | Multiplexed bead flow cytometry, RGS4-Galphao binding; actives lie on both sides | P09471 | hit rate 0.33% among 220,000; in the data active means binding response below about 49% or above about 150%; inactive means in between;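 further: fluorescent Galphao activated with aluminum fluoride binding bead-coupled RGS4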
RGS16-Gao = regulators of human RGS16-Galphao interaction. O15492+P09471. bead-based flow cytometry RGS16-Galphao binding, fluorescence; actives lie on both sides. binding response (% of control), % at 10 µM. hit rate 0.38% among 220,000. AID 1441;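 further: Galphao activated by GDP with aluminum fluoride before binding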
RGS4-Gao HTS = modulates binding between human RGS4 and Galphao; shares compounds with RGS16-Gao; multiplexed bead flow cytometry, RGS–Galpha-o binding; RGS4–Galpha-o binding response, % at 10 µM; hit rate 99% among 1,600; AID 1504;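 further: fluorescently labeled Galpha-o bound to GDP with aluminium fluoride binding biotinylated RGS beads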
Biotin-avidin = counter-screen: compounds disrupting biotin binding to avidin beads; shares compounds with RGS16-Gao; streptavidin beads, fluorescein-biotin binding, flow cytometry; inhibition, % at 10 µM; 1,700 tested, under 10 active;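 active means inhibition above 50%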;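 further: median green fluorescence of gated singlet beads compared with DMSO control wells; 0% = DMSO wells and 100% = complete loss of bead fluorescence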
RGS8-Gao confirm = RGS8-Galphao interaction regulation, single point confirmation; shares compounds with RGS16-Gao; bead-based flow cytometry RGS8-Galphao binding, fluorescence; actives lie on both sides; binding response (% of control), % at 10 µM; hit rate 3% among 1,700; AID 1836; in the data active means binding response below about 72% or above about 130%; inactive means in between;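 further: Galphao activated as GDP AlF4 complex before binding bead RGS8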
RGS7-Gao single = confirmation of regulators of human RGS7-Galphao interaction | hit rate 7.8% among 1,700 | shares compounds with RGS16-Gao | response (percent of control binding), % at 10 µM | bead-based flow cytometry RGS7-Galphao binding; actives lie on both sides; in the data active means response below about 75% or above about 130%; inactive means in between;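 further: fluorescent Galphao activated with GDP and aluminum fluoride binding bead-coupled RGS7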
RGS16-Gao single = confirmation of regulators of human RGS16-Galphao interaction | hit rate 4% among 1,700 | shares compounds with RGS16-Gao | bead-based flow cytometry, RGS16-Galphao binding; actives lie on both sides | response (% of control binding), % at 10 µM; in the data active means response below about 74% or above about 130%; inactive means in between;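 further: Galphao activated as the GDP aluminium fluoride complex binding bead-coupled RGS16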
RGS4-Gao confirm = RGS4-Galphao interaction regulation, single point confirmation; shares compounds with RGS16-Gao; RGS4-Galphao binding, multiplexed bead flow cytometry; actives lie on both sides; binding response (% of control), % at 10 µM; hit rate 4% among 1,700; in the data active means binding response below about 74% or above about 130%; inactive means in between
RGS19-Gao single = RGS19-Galphao interaction regulation, single point confirmation; AID 1841; hit rate 5% among 1,700; response (percent of control binding), % at 10 µM; bead-based flow cytometry RGS19-Galphao binding; actives lie on both sides; shares compounds with RGS16-Gao; in the data active means response below about 50% or above about 160%; inactive means in between;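 further: 100% = no compound control and 0% = blank background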
Target sequence (P09471 whole entry, looked up): as above
Target sequence (P49795 whole entry, looked up): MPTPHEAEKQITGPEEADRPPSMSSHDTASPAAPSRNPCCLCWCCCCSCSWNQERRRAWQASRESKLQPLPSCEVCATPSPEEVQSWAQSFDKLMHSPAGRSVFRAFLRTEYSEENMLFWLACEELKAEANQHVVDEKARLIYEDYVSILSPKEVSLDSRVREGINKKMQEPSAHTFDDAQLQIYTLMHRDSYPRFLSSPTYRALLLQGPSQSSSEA
Active calls of the source: *; ? = inconclusive; · = no result given; + = active, no number; [ ] = remark or other dose. Unless noted, how the calls were made is not given here.

SMILES | RGS7-Gao | RGS8-Gao | GSH bead fluor | Avidin fluor | RGS4-Gao reg | RGS16-Gao | RGS4-Gao HTS | Biotin-avidin | RGS8-Gao confirm | RGS7-Gao single | RGS16-Gao single | RGS4-Gao confirm | RGS19-Gao single
CCCN(CCC)c1nc(C#N)nc(N(CCC)CCC)n1 | 54.4 | 47.6* | 11 | 1 | 96.4 | 29.4 | 96.4* | 0.7 | 98.0 | 101.2 | 101.8 | 95.8 | 92.5
N#Cc1c(-c2ccccc2)nc(N2CCCCCC2)[nH]c1=O | 88.5 | 82.2 | 52 | 3 | 86.0 | 14.7* | 86.0* | -0.4 | 101.2 | 103.7 | 103.8 | 103.1 | 94.9
CCCNC(=O)C(NS(=O)(=O)c1cccc2nsnc12)c1ccccc1 (stereo not given) | 103.4 | 101.5 | 15 | 8 | 101.7 | 105.8 | · | · | · | · | · | · | ·
NS(=O)(=O)c1ccc(CCNC(=O)C2CCC(Cn3c(=S)[nH]c4ccccc4c3=O)CC2)cc1 (stereo not given) | 16.7* | 13.3* | 14 | 2 | 22.1* | 11.4* | · | 1.2 | 103.2 | 104.5 | 105.2 | 103.1 | 100.9
COc1ccc(CNC(N)=O)cc1OC | 103 | 102 | 52 | 12 | 101 | 102 | · | · | · | · | · | · | ·
COc1ccc(OC)c(Cc2nnc(CCC(=O)N3CCCCC3c3nccs3)o2)c1 (stereo not given) | 96.5 | 98.6 | 14 | 11 | 96.5 | 104.9 | · | · | · | · | · | · | ·
CC(=O)N/C(N)=N/c1nc2cc([N+](=O)[O-])ccc2o1 | ? | 75.8 | · | 5 | 97.4 | 97.7 | · | -1.2 | 93.2 | 88.5 | 93.2 | 94.9 | 100.0
COc1ccccc1NC(=S)NC(C)=O | 101.6 | 100.0 | 9 | 10 | 101.8 | 101.5 | · | · | · | · | · | · | ·
Cc1ccc(CNC(=O)COC(=O)c2c(C)noc2C)cc1 | 142.4 | 131.9 | 29 | 5 | 156.6*[activator] | 142.1 | · | 0.6 | 101.5 | 99.4 | 100.2 | 99.6 | 92.9
CNC(=S)NNC(=O)c1ccc(=O)n(Cc2cccc(C(F)(F)F)c2)c1 | ? | 99.4 | 14 | 9 | 100.0 | 101.3 | · | · | · | · | · | · | ·
COc1ccccc1NC(=O)CN1CCN(CC(=O)Nc2ccc3c(c2)OCO3)CC1 | 112.3 | 142.1*[activator] | 57 | 4 | 119.0 | 347.8 | 119.0* | · | · | · | · | · | ·
Cc1cn2c(N)c(C=C3C=C(Cl)C(=O)C(Cl)=C3)c(=O)nc2s1 | 473.5*[activator] | 132.8 | 13 | 179* | 548.7*[activator] | 443.8*[activator] | · | 20.0 | 140.8*[activator] | +[activator] | 449.0*[activator] | 658.7*[activator] | +[activator]
N#C/C(=C\c1ccc(Cl)cc1)c1nc2ncccc2[nH]1 | 83.7 | 70.8 | 15 | 10 | 89.5 | -39.7* | 89.5* | · | · | · | · | · | ·
COc1cccc(Cn2c(Oc3ccccc3)nc3c2c(=O)n(C)c(=O)n3C)c1 | 89.8 | 85.8 | 43 | 1 | 83.5 | -247.2* | 83.5* | · | · | · | · | · | ·
COC1CCN(C(=O)CC2C(=O)NCCN2CC2CCCCC2)CC1 (stereo not given) | 97.5 | 99.7 | 15 | 1 | 97.9 | 97.4 | · | · | · | · | · | · | ·
COc1ccc(OCCNS(=O)(=O)c2ccc3oc4ccccc4c3c2)cc1 | 103.0 | 99.7 | 10 | 10 | 103.0 | 110.4 | · | · | · | · | · | · | ·
CS(=O)(=O)Nc1cccc2[nH]ncc12 | 102.0 | 101.3 | 12 | 7 | 100.0 | 100.3 | · | · | · | · | · | · | ·
O=[N+]([O-])c1ccc(Sc2cccc[n+]2[O-])c2nonc12 | ? | 36.0* | · | 4 | 83.9 | 3.0* | 83.9* | -2.5 | 52.1* | 80.6 | 26.4* | 76.6 | 21.2*
Cc1cc(NC(=O)C2CCC2)n(-c2ccccn2)n1 | 6.5* | 13.5* | 48 | -3 | 8.2* | 3.5* | · | 0.6 | 98.8 | 105.6 | 100.2 | 100.2 | 99.1
O=C(CN1CCN(C(=O)c2ccco2)CC1)Nc1ccc2c(c1)OCCO2 | 178.4*[activator] | 98.6 | 36 | 223* | 121.8 | 108.5 | 121.8* | 0.3 | 96.7 | 94.5 | 95.3 | 99.3 | 98.1
N/C(Cc1nc(-c2ccc(Br)cc2)cs1)=N\O | 102.0 | 104.1 | 10 | 4 | 102.1 | 101.4 | · | · | · | · | · | · | ·
CNC(=O)c1ccccc1Sc1ccccc1CO | ? | 80.9 | · | 7 | 93.8 | 97.5 | · | 0.0 | 109.6 | 106.1 | 111.5 | 105.8 | 106.3
COc1ccccc1NC(=O)N1CCC(c2nc3cc(C)c(C)cc3[nH]2)CC1 | 103.6 | 104.3 | 12 | 22 | 104.5 | 111.3 | · | · | · | · | · | · | ·
Cc1ccccc1-n1c(SCC(=O)c2c(N)n(C)c(=O)n(C)c2=O)nc2sc3c(c2c1=O)CCCC3 | 88.6 | 68.0 | 10 | 1 | 88.2 | 22.1* | 88.2* | 3.0 | 102.7 | 106.0 | 105.0 | 102.9 | 92.9
COc1ccc(C(=S)N2CCC(C(N)=O)CC2)cc1Br | ? | 99.3 | 14 | 8 | 102.2 | 96.9 | · | · | · | · | · | · | ·
SMILES | RGS7-Gao | RGS8-Gao | GSH bead fluor | Avidin fluor | RGS4-Gao reg | RGS16-Gao | RGS4-Gao HTS | Biotin-avidin | RGS8-Gao confirm | RGS7-Gao single | RGS16-Gao single | RGS4-Gao confirm | RGS19-Gao single
COc1cc(C(=O)Nc2ccc3c(c2)CCN3C(C)=O)cc(OC)c1OC | 185.9*[activator] | 108.9 | 34 | 21 | 207.0*[activator] | 170.2 | · | 0.0 | 107.4 | 112.3 | 111.5 | 105.6 | 117.7
COCCN(C(=S)Nc1ccc(Cl)cc1OC)C1CCN(C(C)=O)CC1 | ? | 102.3 | · | 8 | 96.4 | 101.9 | · | · | · | · | · | · | ·
Nc1nc(SCC(=O)Nc2cc(C(F)(F)F)ccc2N2CCOCC2)n[nH]1 | 24.1* | 18.4* | 15 | 1 | 29.1* | 16.1* | · | 1.0 | 102.6 | 104.0 | 101.6 | 99.1 | 98.7
COC(=O)C(C)NC(=S)N1CCN(c2c(F)cc3c(=O)c(C(=O)O)cn(C4CC4)c3c2OC)CC1C (stereo not given) | ? | 93.5 | · | 4 | 93.7 | 89.8 | · | · | · | · | · | · | ·
N=c1c2c(-c3ccccc3)c(-c3ccccc3)n(Cc3ccco3)c2ncn1Cc1ccccc1 | 98.5 | 90.4 | 12 | 14 | 96.5 | 93.5 | · | · | · | · | · | · | ·
COC(=O)Nc1cc([N+](=O)[O-])ccc1OC | 111.6 | 103.5 | 11 | 19 | 101.0 | 101.4 | · | · | · | · | · | · | ·
Cc1onc(-c2ccccc2Cl)c1C(=O)c1ccccc1 | ? | 7.7* | · | -2 | -27.7* | -15.7* | · | -0.2 | 100.9 | 103.8 | 102.8 | 101.9 | 100.5
